# Results from ChEMBL document CHEMBL1201862, “PubChem BioAssay data set” (2004).
# Among all 400,000 compounds or so, about 2,100 (0.53%) were called active. About 14% were inconclusive and are not listed. The sample holds actives, similar compounds and a random draw of the others, so the mix is not that of the screen. How the calls were made is not given here.
# Biological target: Ataxin-2 (Homo sapiens) (UniProt Q99700)
# Experiment: qHTS for Inhibitors of ATXN expression.
# Type: functional
# Chain of Ataxin-2 (Homo sapiens) (Q99700 whole entry): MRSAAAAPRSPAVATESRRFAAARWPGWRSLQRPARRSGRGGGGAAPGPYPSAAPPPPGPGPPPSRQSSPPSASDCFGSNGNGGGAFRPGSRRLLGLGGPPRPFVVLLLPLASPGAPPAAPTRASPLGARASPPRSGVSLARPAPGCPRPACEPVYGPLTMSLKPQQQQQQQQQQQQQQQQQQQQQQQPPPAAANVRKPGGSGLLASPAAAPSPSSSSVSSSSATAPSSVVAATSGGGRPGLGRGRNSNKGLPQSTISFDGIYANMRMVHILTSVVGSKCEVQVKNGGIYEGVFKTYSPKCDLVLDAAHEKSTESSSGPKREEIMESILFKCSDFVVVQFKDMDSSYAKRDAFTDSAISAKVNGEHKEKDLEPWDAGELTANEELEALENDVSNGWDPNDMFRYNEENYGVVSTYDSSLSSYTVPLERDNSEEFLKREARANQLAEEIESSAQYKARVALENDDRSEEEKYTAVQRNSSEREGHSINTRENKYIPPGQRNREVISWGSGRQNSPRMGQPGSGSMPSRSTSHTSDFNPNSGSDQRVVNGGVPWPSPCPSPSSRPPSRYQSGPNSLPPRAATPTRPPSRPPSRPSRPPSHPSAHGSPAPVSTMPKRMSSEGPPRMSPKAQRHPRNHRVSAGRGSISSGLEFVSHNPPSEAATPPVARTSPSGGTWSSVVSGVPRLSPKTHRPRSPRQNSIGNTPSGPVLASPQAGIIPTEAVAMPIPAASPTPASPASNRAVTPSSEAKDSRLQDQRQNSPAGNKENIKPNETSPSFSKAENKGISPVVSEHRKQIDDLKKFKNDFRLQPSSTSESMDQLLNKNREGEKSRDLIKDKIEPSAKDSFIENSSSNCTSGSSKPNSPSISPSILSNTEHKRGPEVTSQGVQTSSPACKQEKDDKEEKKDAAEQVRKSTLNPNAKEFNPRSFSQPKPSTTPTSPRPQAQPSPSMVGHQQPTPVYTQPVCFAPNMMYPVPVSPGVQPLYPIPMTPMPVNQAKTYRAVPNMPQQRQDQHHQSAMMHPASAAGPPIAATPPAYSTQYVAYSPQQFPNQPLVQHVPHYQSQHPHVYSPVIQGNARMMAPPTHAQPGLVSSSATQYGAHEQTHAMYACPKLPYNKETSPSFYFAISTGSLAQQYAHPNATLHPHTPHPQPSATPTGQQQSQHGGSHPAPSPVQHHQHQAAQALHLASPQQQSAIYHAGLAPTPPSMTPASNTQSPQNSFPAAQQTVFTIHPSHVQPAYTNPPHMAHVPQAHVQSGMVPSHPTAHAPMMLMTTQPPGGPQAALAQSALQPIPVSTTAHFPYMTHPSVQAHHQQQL
row,SMILES,Potency
1,COc1ccc(/C=C/C(=O)Nc2ccc(Cl)c(Cl)c2)cc1OC,31.6 µM (active)
2,COCC(=O)OC1CCn2c1nc1c2C(=O)C(C)=C(NC(C)=O)C1=O (configuration not stated),10 µM (active)
3,CCOc1ccccc1N(CC)C(=O)Cn1ncc2c(=O)oc3ccccc3c21,inactive
4,CSCCC(=O)N(C)CC1CCCN(CCc2cccc(C(F)(F)F)c2)C1 (configuration not stated),inactive
5,COc1cc(/C=C(\C#N)c2nc3cc(C)ccc3[nH]2)ccc1OC(C)C,inactive
6,CCOC(=O)C1(Cc2ccccc2C(F)(F)F)CCN(CC(O)CO)CC1 (configuration not stated),inactive
7,O=C1C=C(c2c(O)ccc3ccccc23)c2ccccc2C1=O,35.5 µM (active)
8,COc1cc2oc3cc(C#Cc4ccc(N)cc4)ccc3c(=O)c2cc1OC,inactive
9,Cc1cccc(C2=NN(c3ccc(Br)cc3)[C@@H](C(=O)N3CCOC3=O)[C@@H]2c2ccccc2)c1,inactive
10,CCOC(=O)c1cnc(-c2ccccc2O)nc1Cl,inactive
11,Cc1oc(-c2cccc(NC(=O)c3ccccn3)c2)nc1CNC(=O)C#Cc1ccccc1,inactive
12,Cc1cccc(C(=O)NCC(=O)N2CC=C(c3ccccc3)CC2)c1,inactive
13,CCCCCCCN(c1ccccc1)[C@@H]1C[C@H]2CCCC(=O)N3CC[C@@H](C1)[C@@H]23,35.5 µM (active)
14,CCOC(=O)c1c(NC(=O)c2ccc(S(=O)(=O)N3CCCC(C)C3)cc2)sc2c1CCN(C(C)C)C2 (configuration not stated),inactive
15,CCCOc1ccc(C2c3c(-c4ccccc4O)n[nH]c3C(=O)N2CCCOCC)cc1OCC (configuration not stated),22.4 µM (active)
16,COC(=O)c1cnc(SCc2ccc(Cl)cc2)n1C,inactive
17,O=C(NN/C=C1\C(=O)N(c2ccc(Cl)cn2)C(=O)c2ccccc21)c1ccncc1,inactive
18,COCCN(Cc1ccccc1)C(=O)c1cccc(S(=O)(=O)N2CCCc3ccccc32)c1,inactive
19,Cc1ccccc1NC(=O)c1nc(S(C)(=O)=O)ncc1Cl,inactive
20,CC(C)OCCCNC(=O)NC(=O)c1ccc(Cl)cc1,inactive
21,CC1(C)CC2CC(C)(CN2C(S)=Nc2ccccc2)C1 (configuration not stated),inactive
22,CC1=C(C(=O)Nc2nc3ccccc3s2)C(c2ccco2)C(C#N)=C(SCC(=O)NC2CCCCC2)N1 (configuration not stated),inactive
23,CCOc1ccc(C2C(C(=O)OC)=CN(C(C)c3ccccc3)C=C2C(=O)OC)cc1 (configuration not stated),inactive

row,SMILES,Potency
1,CCN(CC)C(=O)CN1C(=O)c2cccc3cccc1c23,inactive
2,O=C(O)c1c2c(nc3ccccc13)/C(=C/c1ccc(O)cc1)CC2,inactive
3,NC(S)=NN=C1c2cc(OCCN3CCOCC3)ccc2-c2ccc(OCCN3CCOCC3)cc21,7.94 µM (active)
4,CCOC(=O)c1c(NC(C)=O)sc2c1CCC(C=O)=C2Sc1ccccc1,39.8 µM (active)
5,CCOc1ccc(N(C)S(=O)(=O)c2ccc3ncc(C(=O)NCC(OC)OC)c(O)c3c2)cc1,inactive
6,Cc1ccc(/C=C2\Oc3c(ccc(O)c3CN3CCN(CCO)CC3)C2=O)cc1,inactive
7,CC(=O)Nc1ccc(/C(C)=N/Nc2nc(N3CCOCC3)nc(N3CCOCC3)n2)cc1,inactive
8,CCOC(=O)c1c(NC(=O)C(C)Sc2c[nH]c3ccccc23)sc2c1CCC2 (configuration not stated),3.16 µM (active)
9,Cc1cc(C(F)(F)F)c2c(N)c(C(=O)Nc3cc(C)on3)sc2n1,inactive
10,Cc1csc2ncc(C(=O)N3CCc4ccccc43)c(=O)n12,inactive
11,Cc1cccc(NC(=O)c2[nH]cnc2C(=O)N[C@@H](Cc2ccccc2)C(=O)OC(C)(C)C)c1,39.8 µM (active)
12,COc1cc(NC(=O)C2CC(c3cccc(Br)c3)=NO2)cc(OC)c1OC (configuration not stated),inactive
13,O=C(Nc1cccc(-c2cn3ccccc3n2)c1)c1cc2ccccc2oc1=O,22.4 µM (active)
14,CCCn1nc(-c2ccccc2)c2nc3ccccc3nc21,inactive
15,COc1cccc(NC(=O)c2sc3nc(C)c(C(=O)Nc4ccc(C)cc4C)c(-c4ccc(Br)cc4)c3c2N)c1,inactive
16,C#CCn1/c(=N/C(=O)CSC(C)=O)sc2cc(F)ccc21,6.7 µM (active)
17,COc1ccc(CCC(C)NCc2ccc(F)cc2)cc1 (configuration not stated),inactive
18,O=C(CN1C(=O)c2cccc3cccc1c23)NC1CCCC1,inactive
19,C=CC[C@H](CC(=O)N(CCO)Cc1ccccc1)C(=O)N[C@H](COC(=O)[C@@H](CC=C)CC(=O)OC(C)(C)C)c1ccccc1,35.5 µM (active)
20,CCN(CC)CCOC(=O)c1ccc(NC(=O)CCCN2C(=O)/C(=C\c3cccs3)SC2=S)cc1,31.6 µM (active)
21,COc1ccccc1[C@H]1C(c2cccc(C)c2)=NN(c2ccccc2)[C@@H]1CO,inactive
22,C=CC[C@@H](CC(=O)N(CCO)Cc1ccccc1)C(=O)N[C@H](COC(=O)[C@@H](CC=C)Cc1ccc(F)cc1)Cc1ccccc1,28.2 µM (active)
23,CC(=O)Oc1ccccc1C(=O)C=Cc1cccc([N+](=O)[O-])c1,39.8 µM (active)

row,SMILES,Potency
1,Cc1cc(N2CCN(C)CC2)nc2ccc(NC(=O)Nc3ccccc3Br)cc12,39.8 µM (active)
2,CCCOc1ccc(/C=N/Nc2cccc([N+](=O)[O-])c2)c(O)c1,inactive
3,COC(=O)c1ccccc1SCC(=O)Nc1ccc(N2CCOCC2)cc1,inactive
4,COc1ccc2nc3c(cc2c1)c(NC(=O)C1CCCO1)nn3CC(C)C (configuration not stated),inactive
5,CCc1ccccc1N1C(=O)[C@@H]2Cc3ccccc3CN2C1=O,inactive
6,O=C(N/N=C/c1cc(Cl)cc([N+](=O)[O-])c1O)c1ccccc1NS(=O)(=O)c1cccs1,inactive
7,COCCNc1c2c(c(C#N)c3nc4ccccc4n13)CCCC2,inactive
8,COc1cccc(C2C=C(c3cccs3)Nc3ncnn32)c1OC (configuration not stated),inactive
9,Cc1ccc(S(=O)(=O)N2CCCN(C(=O)c3ccc(-n4cccn4)cc3)CC2)cc1,inactive
10,CCc1ccc(OCCSc2nc3ccccc3n2CC(=O)N2CCCCC2)cc1,39.8 µM (active)
11,COc1ccc(NC(=O)CSc2nc3ccsc3c(=O)n2Cc2ccccn2)c(OC)c1,inactive
12,COc1ccc(NC(=O)N(C)C[C@H]2Oc3c(NC(=O)c4nc5ccccc5s4)cccc3C(=O)N([C@@H](C)CO)C[C@H]2C)cc1,39.8 µM (active)
13,Nc1c(C(=O)CSc2nnc(Nc3ccc(F)cc3)s2)c(=O)[nH]c(=O)n1C1CC1,inactive
14,CC(C)(C)OC(=O)c1c(N)n(CCCN2CCCC2=O)c2nc3ccccc3nc12,inactive
15,CC1CCCCC12NC(=O)N(CC(=O)OCc1cccc(F)c1)C2=O (configuration not stated),inactive
16,CCCCCCn1c(=O)n2n(c1=O)[C@@H]1CN(S(=O)(=O)c3ccc(C)cc3)C[C@]1(O)[C@@H](OC(=O)NCc1ccccc1)C2,28.2 µM (active)
17,COc1cc2nc(/C=C/c3cc(OC)c(OC)c(OC)c3)sc2cc1SC,inactive
18,CNC(=O)c1ccc(NC(=O)CC2SC(N3CCCC3)=NC2=O)cc1 (configuration not stated),inactive
19,Oc1c(N=NC(S)=Nc2ccccc2F)c2ccccc2n1Cc1ccc(Cl)cc1,inactive
20,CC1CCN(S(=O)(=O)c2ccc3nc(Nc4cccc(F)c4)ccc3c2)CC1,35.5 µM (active)
21,O=C(CNC(=O)c1ccc(Br)o1)NCC1CCCCC1,inactive
